Laboratory results as given in PubChem BioAssay AID1307 (SRMLSC, 2008).
Hit rate of the full screen: of about 1,200 compounds, fewer than 10 were called active. The list is a sample of the results. Entries with a potency or affinity are not part of this list. A number with no mark means an inactive call.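 Rule for the calls: active = inhibition reaching a set limit at one or more tested concentrations; inactive = inhibition under that limit at every dose.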

Experiment: yeast RAM network inhibitors, dose response, S. cerevisiae (AID 1307);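 note: 0% = DMSO vehicle wells and 100% = 10 µM 1-NA-PP1 control; higher inhibition means more yeast growth since RAM block rescues cells from 5-FOA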
Details: S. cerevisiae RAM network URA3 reporter, 5-FOA growth OD615, active compounds read high, yeast express analog-sensitive mutant Cbk1 kinase; at 100 µM unless noted

**Q.** For C=C(C)COc1ccc(-c2[nH]ncc2Oc2ccccc2OCC)c(O)c1, which max inhibition is on record?
**A.** The max inhibition was 3.4%.

**Q.** With CCOC(=O)c1sc(-c2ccccc2)cc1NC(=O)c1ccc(S(=O)(=O)N(CCOC)CCOC)cc1 as the compound, how does the max inhibition read?
**A.** The max inhibition was 1.69% [at 12.5 µM].

**Q.** For O=C1Nc2ccccc2/C1=N\N=C\C1=C(N2CCOCC2)C(=C\c2ccccc2)/CC1, which max inhibition is on record?
**A.** Its max inhibition is 19.6%.

**Q.** With O=S(=O)(Nc1nc2ccccc2nc1Nc1ccc2c(c1)OCCO2)c1cccs1 as the compound, how does the max inhibition read?
**A.** Its max inhibition is 5.19%.

**Q.** With Cc1cc(C)c(C)c(S(=O)(=O)N2CCC(C(=O)OCC(=O)N3c4ccccc4NC(=O)C3(C)C)CC2)c1C as the compound, how does the max inhibition read?
**A.** The max inhibition was 4.49%.

**Q.** For CCOC(=O)c1ccc(NC(=O)Nc2ccc3c4c(cccc24)C(=O)N3CC)cc1, which max inhibition is on record?
**A.** Its max inhibition is 3.19%.

**Q.** Which max inhibition does the source give for CC(C)c1ccc(CNc2cc(N3CCCC3)ccc2[N+](=O)[O-])cc1 here?
**A.** The max inhibition was 5.27%.

**Q.** For CCCCc1ccc(-c2csc(/C(C#N)=C\c3ccc(C)o3)n2)cc1, which max inhibition is on record?
**A.** The max inhibition was 5.43%.

**Q.** With O=C(CN(Cc1cccs1)C(=O)CSc1nnc(COc2ccccc2)o1)NC1CCCC1 as the compound, how does the max inhibition read?
**A.** The max inhibition was 3.76%.

**Q.** For COc1ccc(/C=C2\SC(=O)N(CCC(=O)Nc3ccccc3)C2=O)cc1OC, which max inhibition is on record?
**A.** Its max inhibition is 3.41%.

**Q.** With Cc1cc2c(C)ccc(C)c2nc1SCC(=O)c1cccs1 as the compound, how does the max inhibition read?
**A.** The max inhibition was 5.59% [at 25 µM].

**Q.** Which max inhibition does the source give for COc1ccc(O[C@H]2C=C[C@@H](c3ccccc3)O[C@@H]2CO/N=C(\C)CCC(=O)OC[C@H]2O[C@H](c3ccccc3)C=C[C@@H]2Oc2ccc(OC)cc2)cc1 here?
**A.** The max inhibition was 6.56%.

**Q.** Which max inhibition does the source give for Cc1ccc(S(=O)(=O)N2CCC(=O)N(C(COCc3cccc(C(F)(F)F)c3)C(C)C)CC2)cc1 (stereo not drawn) here?
**A.** Its max inhibition is 2.65% [at 0.782 µM].

**Q.** For CCOC(=O)c1c(NC(=O)CSc2nnc(-c3ccco3)o2)sc(C)c1C, which max inhibition is on record?
**A.** Its max inhibition is 4.63% [at 0.391 µM].

**Q.** For CCOC(=O)c1cc(C(C)C)sc1NC(=O)COC(=O)CCS(=O)(=O)c1ccccc1, which max inhibition is on record?
**A.** Its max inhibition is 3.24% [at 50 µM].

**Q.** With Cc1c(N=Nc2ccc(N(C)C)cc2)c(=O)n(-c2ccccc2)n1C as the compound, how does the max inhibition read?
**A.** Its max inhibition is 20.4%.

**Q.** Which max inhibition does the source give for COc1ccc(N(CC(=O)NCCSCc2ccco2)S(=O)(=O)c2ccc(C)cc2)cc1 here?
**A.** The max inhibition was 4.74% [at 50 µM].

**Q.** With Cc1ccc(N=C(NOCc2ccc(Cl)cc2Cl)c2nonc2N)c(C)c1 as the compound, how does the max inhibition read?
**A.** The max inhibition was 5.27%.

**Q.** Which max inhibition does the source give for CCOC(=O)c1sc(NC(=O)CSc2nnc(-c3ccc(OC)cc3)n2CCOC)nc1C here?
**A.** Its max inhibition is 1.33% [at 0.782 µM].

**Q.** For CCC(=O)NC(=S)Nc1ccc(NC(=S)NC(=O)c2ccccc2)cc1, which max inhibition is on record?
**A.** The max inhibition was 5.34% [at 50 µM].

**Q.** For O=C(CSc1nnc(-c2ccccc2Br)o1)N1CCc2ccccc2C1, which max inhibition is on record?
**A.** Its max inhibition is 2.54%.

**Q.** For N#Cc1ccsc1NC(=O)COC(=O)CCCSc1nc2ccccc2s1, which max inhibition is on record?
**A.** Its max inhibition is 2.77% [at 50 µM].

**Q.** For O=C(/C=C/c1cccc([N+](=O)[O-])c1)NCCSCc1ccccc1Cl, which max inhibition is on record?
**A.** Its max inhibition is 1.79% [at 6.25 µM].

**Q.** For Clc1ccc(CSc2nnc(/C=C/c3ccccc3)o2)cc1, which max inhibition is on record?
**A.** Its max inhibition is 2.78% [at 25 µM].

**Q.** With CCSc1ccc(-c2nn(-c3ccccc3)cc2/C=C(/C#N)C(=O)NCCCOC)cc1 as the compound, how does the max inhibition read?
**A.** Its max inhibition is 13%.

**Q.** With CCOC(=O)c1c(-c2cccs2)csc1NC(=O)COC(=O)c1c(C)noc1C as the compound, how does the max inhibition read?
**A.** Its max inhibition is 4.68%.

**Q.** For Cc1ccc(NC2=Nc3ccccc3N3C2=Nc2c(c(C)nn2-c2ccccc2)C3c2ccc(O)c(O)c2)cc1 (stereo not drawn), which max inhibition is on record?
**A.** The max inhibition was 6.97%.

**Q.** Which max inhibition does the source give for COc1ccc(C(=O)CSc2nc(C(C)(C)C)nc3ccccc23)cc1 here?
**A.** The max inhibition was 2.25% [at 1.563 µM].

**Q.** For Cc1[nH]c2ccccc2c1/C=C/c1nc2ccccc2c(=O)n1-c1ccc([N+](=O)[O-])cc1, which max inhibition is on record?
**A.** Its max inhibition is 6.44%.

**Q.** For N#Cc1nc(COc2ccccc2)oc1N1CCN(c2cccc(Cl)c2)CC1, which max inhibition is on record?
**A.** Its max inhibition is 3.36% [at 50 µM].

**Q.** With O=C(COC(=O)c1ccc(-c2ccccc2)cc1)Nc1ccccc1-c1ccccc1 as the compound, how does the max inhibition read?
**A.** Its max inhibition is 4.8% [at 50 µM].

**Q.** With CC(C)(C)OC(=O)NCCCCCNC(=O)c1[nH]cnc1C(=O)N[C@@H](Cc1ccccc1)C(=O)OCc1ccccc1 as the compound, how does the max inhibition read?
**A.** Its max inhibition is 6.61%.

**Q.** With CCOc1ccc(NS(=O)(=O)c2ccc(NC(=S)NC(=O)CC(C)C)cc2)cc1 as the compound, how does the max inhibition read?
**A.** The max inhibition was 3.65% [at 0.196 µM].

**Q.** Which max inhibition does the source give for COc1cc(CC(NC(C)=O)C(=O)NC2CCN(c3c(Cc4ccccc4)c(C)nc4ncnn34)CC2)cc(OC)c1 (stereo not drawn) here?
**A.** Its max inhibition is 3.02% [at 25 µM].

**Q.** For O=C(/C=C/c1ccccc1)N1CCN(c2cccc(Cl)n2)CC1, which max inhibition is on record?
**A.** The max inhibition was 6.02%.

**Q.** For CCOC(=O)c1c(C)[nH]c(C(=O)C(C)Sc2ccc(Cl)cc2)c1C (stereo not drawn), which max inhibition is on record?
**A.** The max inhibition was 2.41% [at 12.5 µM].

**Q.** With O=C(CSCc1ccc(Cl)cc1)Nc1cccc(C(=O)Nc2ccccc2C(=O)O)c1 as the compound, how does the max inhibition read?
**A.** The max inhibition was 1.32% [at 0.196 µM].

**Q.** Which max inhibition does the source give for CCOc1ccc(NC(=O)CSc2nnc(-c3ccccc3Cl)n2Cc2ccco2)cc1 here?
**A.** Its max inhibition is 1.32% [at 0.782 µM].

**Q.** For C=CCN1C(=O)C(Cc2ccc(C)cc2)S/C1=N/N=C/c1ccco1 (stereo not drawn), which max inhibition is on record?
**A.** Its max inhibition is 6.91%.

**Q.** Which max inhibition does the source give for CC(=O)c1cc(C(=O)c2ccccc2)sc1Nc1ccccc1 here?
**A.** The max inhibition was 6.93%.

**Q.** With CCOC(=O)c1c(-c2cccc([N+](=O)[O-])c2)csc1NC(=O)CCCOc1ccccc1OC as the compound, how does the max inhibition read?
**A.** The max inhibition was 2.67% [at 50 µM].

**Q.** With COc1ccc(CN(CCC(c2ccccc2)c2ccco2)C(=O)c2ccco2)cc1 (stereo not drawn) as the compound, how does the max inhibition read?
**A.** The max inhibition was 4.81% [at 6.25 µM].

**Q.** For COc1ccccc1NC(=O)C(Sc1ccccc1)c1ccccc1 (stereo not drawn), which max inhibition is on record?
**A.** Its max inhibition is 2.18% [at 50 µM].

**Q.** For CCOC(=O)/C(=C/c1ccc(N2CCC(c3ccccc3)=N2)cc1)C(C)=O, which max inhibition is on record?
**A.** Its max inhibition is 3.75%.

**Q.** With O=C(COC(=O)C1(c2ccccc2F)CCCC1)Nc1ncc(C(F)(F)F)cc1Cl as the compound, how does the max inhibition read?
**A.** Its max inhibition is 2.79% [at 0.196 µM].

**Q.** With CCOC(=O)c1cnc(SC)nc1Oc1cccc(NC(=O)c2ccc(C)cc2)c1 as the compound, how does the max inhibition read?
**A.** The max inhibition was 5.83% [at 50 µM].

**Q.** For CCCC(CCC)=NNc1ccc(S(=O)(=O)Nc2ccccc2OC)cc1[N+](=O)[O-], which max inhibition is on record?
**A.** Its max inhibition is 3.78% [at 0.391 µM].

**Q.** Which max inhibition does the source give for Cc1cccc(COCC(Cc2ccccc2)N2CCN(C(=O)c3ccc(C(F)(F)F)cc3)CCC2=O)c1 (stereo not drawn) here?
**A.** Its max inhibition is 3.28% [at 0.782 µM].
